From PubChem BioAssay
Sampled rows, rich in hits. Any-hit rate of the full collection: about 8.2%.
SW480 rereplic = A quantitative high throughput screen for small molecules that induce DNA re-replication in SW480 colon adenocarcinoma cells; SW480 DNA re-replication, Hoechst DNA content imaging, 48 h; Potency, µM (highest dose often 46.1 µM), actives largely listed as activators; hit rate 1.8% among 340,000; AID 624297, 2012; also: nearly all actives have a fitted effect of over 55% in size
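Treated cells incubate 48 hr (37 C, 5% CO2), are stained 40 min with Hoechst, and nuclear fluorescence is enumerated; a rise in nuclei with high DNA signal marks re-replication.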
KB-V1 cytotox = qHTS assay for MDR1-selective chemotherapeutics: Primary screen using the drug-selected MDR subline cells KB-V1 | KB-V1 MDR cells viability, CellTiter-Glo, 72 h | Potency, µM (top dose mostly 46.1 µM), most hits filed as cytotoxic | hit rate 3.4% among 400,000; also: nearly all actives have a fitted effect of over 60% in size
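Potencies derive from concentration-effect curves fitted to normalized luminescence (CellTiter-Glo) of KB-V1 cells treated for 72 h at 37 degrees C in phenol-red-free DMEM containing 10% FBS.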
KB-3-1 cytotox = qHTS assay for MDR1-selective chemotherapeutics: Primary screen using the parental adenocarcinoma cell KB-3-1; KB-3-1 viability, CellTiter-Glo ATP luminescence, 72 h; Potency, µM (titrated, usually from 46.1 µM), most hits filed as cytotoxic; hit rate 1.4% among 400,000; AID 1347075, 2019; also: nearly all actives have a fitted effect of over 60% in size
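Cells are dispensed, compounds pinned in, plates held at 37 °C for 72 h, then CellTiter-Glo is added and luminescence read after 10 minutes. Cell line: parental KB-3-1 in phenol-red-free DMEM, 10% FBS.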
ELG1 DNA repair = qHTS screen for small molecules that inhibit ELG1-dependent DNA repair in human embryonic kidney (HEK293T) cells expressing luciferase-tagged ELG1; HEK293T ELG1-luciferase reporter, luminescence, 16 h; DNA damage induced by 5-fluorouridine; Potency, µM (titrated, usually from 46.1 µM), actives largely listed as inhibitors; hit rate 2.3% among 330,000; also: nearly all actives have a fitted effect of over 55% in size
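Quantitative HTS, concentration-response format. 2,000 cells/well co-treated with 5-fluorouridine and compound, 16 hr in 5% CO2 at 37 °C; ONE-Glo luminescence read after 30 min.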
MCF10A rerep = A quantitative high throughput screen for small molecules that induce DNA re-replication in MCF 10a normal breast cells | MCF 10A DNA re-replication, Hoechst nuclear intensity, 48 h | Potency, µM (highest dose often 46.1 µM), most hits filed as activators | hit rate 2.9% among 350,000 | AID 624296, 2012; also: nearly all actives have a fitted effect of over 50% in size
Large screens that a line does not name were inactive. Calls follow the shape of the dose curve; as a rule, active = well fitted curve in the direction sought with a large enough effect; inconclusive = small, poorly fitted or top-dose-only effect, or another doubt; inactive = no such curve, though single readings can be large; an effect the other way counts as inactive or inconclusive.

CC(=O)N1c2ccc(Cl)cc2C2C=CCC2C1c1cccc2ccccc12 (centres undefined)	SW480 rereplic inconclusive, KB-V1 cytotox inconclusive, KB-3-1 cytotox inconclusive, ELG1 DNA repair 23µM, MCF10A rerep inconclusive
Cc1ccc2[nH]ccc(=O)c2c1	none
Cc1ccc(CN(CC2CCCO2)C(=O)CN2C(=O)C(C(C)C)Oc3ccccc32)o1 (centres undefined)	SW480 rereplic inconclusive, ELG1 DNA repair inconclusive
O=C(COc1ccc2c3c(c(=O)oc2c1)CCCC3)NCCCn1ccnc1	KB-V1 cytotox inconclusive
CCOc1ccc2nc(NC(=O)C3CCCO3)sc2c1 (centres undefined)	none
NC(=O)C1=CC2C3C=CC2(O)C(=O)OC3O1 (centres undefined)	SW480 rereplic 3.7µM, KB-V1 cytotox inconclusive, KB-3-1 cytotox inconclusive, MCF10A rerep 2.9µM (no result: ELG1 DNA repair)
COc1ccc(CCNc2cc(N3CCN(C(=O)c4ccc(C)cc4)CC3)ccc2[N+](=O)[O-])cc1OC	ELG1 DNA repair 2.06µM (no result: SW480 rereplic, KB-V1 cytotox, KB-3-1 cytotox, MCF10A rerep)
Cc1cc(C(=O)NC2CCCc3c2cnn3-c2ccc(C)c(C)c2)nc(C)n1 (centres undefined)	KB-V1 cytotox inconclusive
Cc1onc(-c2c(Cl)cccc2Cl)c1C(=O)N1CCc2ccccc2C1	KB-V1 cytotox 20.6µM
Cc1ccc2c(c1)C1CN(C)CCC1N2S(=O)(=O)c1ccccc1F (centres undefined)	none
O=C(Nc1nc2ccccc2s1)C1c2ccccc2Oc2ccccc21	SW480 rereplic inconclusive, KB-V1 cytotox 18µM, MCF10A rerep inconclusive
CC1(CCc2ccc3c(c2)OCO3)NCCc2c1[nH]c1ccccc21 (centres undefined)	SW480 rereplic inconclusive, KB-V1 cytotox inconclusive, MCF10A rerep inconclusive
COC(=O)c1c(C(=O)OC)c(-c2ccc(C)cc2)n2c1CCC2	KB-V1 cytotox 15µM
Cc1ccc(C(=O)N2CCC(N3CCC(C(=O)N4CCOCC4)CC3)CC2)cc1	none (no result: SW480 rereplic, ELG1 DNA repair, MCF10A rerep)
CCCn1c(=N)c(C(=O)NCc2cccnc2)cc2c(=O)n3cccc(C)c3nc21	KB-V1 cytotox inconclusive (no result: SW480 rereplic, ELG1 DNA repair, MCF10A rerep)
Cc1cc(C)c2c(N)c(C(=O)c3ccc(Cl)cc3Cl)sc2n1	SW480 rereplic inconclusive, KB-V1 cytotox inconclusive, KB-3-1 cytotox inconclusive, ELG1 DNA repair 10µM, MCF10A rerep inconclusive
Cc1ccc2c(CSc3nc4ccccc4c(=O)n3CCCO)cc(=O)oc2c1C	ELG1 DNA repair inconclusive, MCF10A rerep inconclusive
Cc1ccc(C(=O)c2ccccc2C(=O)OCC(=O)Nc2ccc(SC(F)F)cc2)cc1	KB-V1 cytotox 12µM, ELG1 DNA repair inconclusive, MCF10A rerep inconclusive
Cc1ccc(OCCNC(=O)CCNS(=O)(=O)c2ccc3ccccc3c2)cc1	MCF10A rerep inconclusive
CC1CCN(C(C)C(=O)Nc2cc(S(=O)(=O)N3CCCCC3)ccc2Cl)CC1 (centres undefined)	KB-V1 cytotox 15µM, KB-3-1 cytotox inconclusive
CCn1c(C)nc2cc(-c3nnc(-c4c(-c5ccccc5)noc4C)o3)ccc21	KB-V1 cytotox inconclusive, KB-3-1 cytotox inconclusive, ELG1 DNA repair 21µM, MCF10A rerep inconclusive
CN(c1ccccc1)S(=O)(=O)c1cccc(NC(=O)c2nn(C)c(=O)c3ccccc23)c1	ELG1 DNA repair 18µM
Cc1ccc(NC(=S)N/N=C/c2c(C)[nH]c3ccccc23)cc1	SW480 rereplic inconclusive, MCF10A rerep 18µM
Cc1cc2ccccc2n1CCNC(=O)C1CCCC1	KB-V1 cytotox 18µM
COc1cccc(CN(C)CC(=O)NC(=O)NCc2ccccc2)c1	KB-V1 cytotox 21µM
O=C(C1CCC(CNS(=O)(=O)c2cccc3nsnc23)CC1)N1CC=C(c2ccccc2)CC1 (centres undefined)	KB-3-1 cytotox inconclusive, ELG1 DNA repair 21µM
CN(Cc1ccccc1)Cc1nc2c(c(=O)n(C)c(=O)n2C)n1CCc1ccccc1	none (no result: ELG1 DNA repair)
CC(C)(C)C(=O)N/C(N)=N/c1nc2ccccc2o1	KB-V1 cytotox inconclusive, KB-3-1 cytotox inconclusive, ELG1 DNA repair inconclusive
O=C(O)CSc1nnc(-c2cccc(S(=O)(=O)N3CCOCC3)c2)n1-c1ccc(F)cc1	none
Cc1ccccc1N=C/C=C1\N(C)c2ccccc2C1(C)C	SW480 rereplic inconclusive, KB-V1 cytotox 23.1µM, MCF10A rerep inconclusive
COC(=O)c1sc(S(=O)(=O)N2CCCCC2)c(C(=O)OC)c1C	KB-V1 cytotox inconclusive
Cc1ccc2cc(C#N)c(NCCNC(=O)C3CC3)nc2c1C	SW480 rereplic inconclusive, KB-V1 cytotox 3.7µM, KB-3-1 cytotox inconclusive, ELG1 DNA repair 21µM, MCF10A rerep inconclusive
CCCCCCN1C[C@H](O)[C@@H](n2cc(COC(=O)c3ccccc3)nn2)C[C@@H]1c1ccc(Cl)cc1	none (no result: SW480 rereplic, ELG1 DNA repair, MCF10A rerep)
COc1ccc(OC)c(NS(=O)(=O)c2ccc(NC(C)=O)cc2)c1	KB-V1 cytotox 21µM, KB-3-1 cytotox inconclusive, MCF10A rerep inconclusive
CCCn1c(=O)c(C(=O)NNC(=O)c2ccccc2Cl)c(O)c2ccccc21	KB-V1 cytotox 9.2µM, KB-3-1 cytotox inconclusive, MCF10A rerep inconclusive
O=C(C(=O)N(Cc1ccccc1)Cc1ccccc1)c1c(-c2ccccc2)[nH]c2ccccc12	SW480 rereplic 18.4µM (no result: ELG1 DNA repair)
CCCc1nc2ccccc2c(C(=O)OCC(=O)NCc2ccco2)c1CC	KB-V1 cytotox 5.8µM, ELG1 DNA repair inconclusive
CC1=Nc2cc(C(=O)O)ccc2Sc2c(C)ccc(C)c21	none
CCc1nnc(NC(=O)c2oc3ccccc3c2COC(C)C)s1	none
Cc1nc2ccc(S(=O)(=O)CCC(=O)Nc3ccc(C)c(C)c3)cc2s1	none (no result: SW480 rereplic, ELG1 DNA repair, MCF10A rerep)
COc1ccccc1N(CC(=O)Nc1ccc(C)c(Cl)c1)S(=O)(=O)c1ccc(C)cc1	none (no result: SW480 rereplic, ELG1 DNA repair, MCF10A rerep)
Cc1cc(NC(=O)CSc2nc(CCC3CCCC3)nc3ccccc23)no1	ELG1 DNA repair inconclusive
Cc1ccc2ncc(C(=O)c3ccc(C)c(C)c3)c(S(=O)(=O)c3ccccc3)c2c1	KB-3-1 cytotox inconclusive (no result: SW480 rereplic, ELG1 DNA repair, MCF10A rerep)
COc1ccc(NC(=O)CCc2ccccc2)cc1S(=O)(=O)N1CCCCC1	KB-V1 cytotox 5.17µM, KB-3-1 cytotox inconclusive
O=C(CC1CC1)Nc1ccc2c(c1)[C@@H]1C[C@H](CC(=O)NC3CCCC3)O[C@@H](CO)[C@@H]1O2	none (no result: SW480 rereplic, ELG1 DNA repair, MCF10A rerep)
CC(C)COC(=O)COc1cc(Cl)c(Cl)cc1Cl	none (no result: SW480 rereplic, KB-V1 cytotox, KB-3-1 cytotox, MCF10A rerep)
